# Source: PubChem BioAssay (NCATS)
# Records with an inconclusive call do not appear. A call without a number means that no potency is given here. Calls of active or inactive are those of the source. Calls follow the shape of the dose curve; as a rule, active = well fitted inhibition curve with a large enough effect; inconclusive = small, poorly fitted or top-dose-only effect; inactive = flat fitted curve, though single readings scatter.
# Columns and labels:
# [1] = target: Glutathione peroxidase 1 (Homo sapiens) (UniProt P07203); test: Primary qHTS Assay for Inhibitors of Recombinant Selenoprotein Glutathione Peroxidase 1 (GPX1) (AID 1845191); details: recombinant GPX1, GR-coupled NADPH fluorescence, 15 min; series mostly up to 48.8 µM
# Procedure, shortened: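 GPX1 10 nM, GR 100 nM, GSH 1 mM, NADPH 0.5 mM, CHP 0.5 mM (final). 30-min cpd preincubation, RT. Ex340/Em450 read t=0, t=15 min.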
# [2] = target: Phospholipid hydroperoxide glutathione peroxidase GPX4 (Homo sapiens) (UniProt P36969); test: Primary qHTS Assay for Inhibitors of Recombinant Selenoprotein Glutathione Peroxidase 4 (GPX4) (AID 1845192); details: recombinant GPX4, GR-coupled NADPH fluorescence, 15 min; series mostly up to 50 µM; also: potency is read from the fitted curve at half-maximal effect
# Procedure, shortened: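 qHTS, GR-coupled: GPX4 200 nM + cpd 30 min RT → GSH 1 mM, NADPH 0.5 mM, GR 100 nM → CHP 0.5 mM start; fluor 340/450 at t0 and t15 min; no-enzyme wells as control.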
# Also: nearly all actives have a fitted effect of over 65% in size.
# Glutathione peroxidase 1 (Homo sapiens), sequence (P07203 whole entry, looked up): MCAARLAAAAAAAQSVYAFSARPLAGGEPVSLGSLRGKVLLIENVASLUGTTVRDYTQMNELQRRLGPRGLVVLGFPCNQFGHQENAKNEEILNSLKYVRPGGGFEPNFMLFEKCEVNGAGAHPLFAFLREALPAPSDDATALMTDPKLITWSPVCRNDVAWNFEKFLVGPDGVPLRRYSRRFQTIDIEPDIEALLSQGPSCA
# Phospholipid hydroperoxide glutathione peroxidase GPX4 (Homo sapiens), sequence (P36969 whole entry, looked up): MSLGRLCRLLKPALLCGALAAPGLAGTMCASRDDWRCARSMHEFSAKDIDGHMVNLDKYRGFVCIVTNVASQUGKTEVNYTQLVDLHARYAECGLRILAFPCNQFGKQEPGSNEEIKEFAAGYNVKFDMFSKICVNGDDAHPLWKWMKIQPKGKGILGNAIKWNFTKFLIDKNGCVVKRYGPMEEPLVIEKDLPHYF
Compound,Potency [1],Potency [2]
O=[N+]([O-])c1cc(O)c(O)c([N+](=O)[O-])c1,inactive,inactive
COc1ccc2c(c1O)-c1cccc3c1[C@@H](C2)N(C)CC3,inactive,inactive
CC(C)(C)OC(=O)NC1[C@H]2CNC[C@@H]12 (stereo partly drawn),inactive,inactive
CCN(CC)C(=O)N[C@H]1C[C@@H]2c3cccc4[nH]cc(c34)C[C@H]2N(C)C1,inactive,inactive
CCCCCCC(=O)O[C@H]1CC[C@H]2[C@@H]3CC[C@H]4CC(=O)C=C(C)[C@]4(C)[C@H]3CC[C@]12C,inactive,6.31 µM (active)
CNc1ccc2oc(C[C@H]3O[C@@]4(CC[C@H]3C)O[C@H]([C@H](C)C(=O)c3ccc[nH]3)[C@H](C)C[C@H]4C)nc2c1C(=O)O,inactive,inactive
O=C1CC[C@@]2(O)C3Cc4ccc(O)c5c4C2(CCN3CC2CC2)[C@H]1O5 (stereo partly drawn),inactive,inactive
CCCCC[C@@H](O)C1C(=O)OC(C)[C@H](O)/C=C/C=C/C=C/C=C/C=C(\C)C(O)C(O)C(O)C[C@H](O)C[C@H](O)C[C@H](O)C[C@H](O)C[C@@H]1O (stereo partly drawn),inactive,–
O=C(O)C(Cl)(Cl)Cl,inactive,inactive
Cc1sc2ccccc2c1CC1=NCCN1,inactive,inactive
C[N+](C)(C)CC#CCOC(=O)Nc1cccc(Cl)c1,inactive,inactive
CC(N)c1cccc(Cl)c1Cl (stereo not drawn),inactive,inactive
CN1[C@H]2CC[C@@H]1[C@@H](C(=O)O)[C@@H](OC(=O)c1ccccc1)C2,inactive,inactive
C/C(O)=C(\C#N)C(=O)Nc1cc(Br)ccc1Br,inactive,inactive
CC(=O)O[C@H]1CC[C@H]2[C@@H]3CCC4=CC(=O)CCC4=C3C=C[C@]12C,inactive,22.4 µM (active)
CCOC(=O)c1ccccc1C(=O)OCC,inactive,inactive
NC(=O)c1ccc(OCC(O)CN2CC=C(c3ccc(F)cc3)CC2)cc1 (stereo not drawn),inactive,inactive
CCOc1ccc2c3c1O[C@H]1[C@@H](O)C=C[C@H]4[C@@H](C2)N(C)CC[C@@]341,inactive,inactive
C[C@]12CC[C@H](OS(=O)(=O)O)CC1=CC[C@@H]1[C@@H]2CC[C@]2(C)C(=O)CC[C@@H]12,inactive,–

Compound,Potency [1],Potency [2]
C[C@@H]([C@H](O)c1ccccc1)N(C)C,inactive,inactive
O=[N+]([O-])c1ccc2nc(N3CCNCC3)ccc2c1,inactive,inactive
C=CC[C@]1(O)CC[C@H]2[C@@H]3CCC4=CCCC[C@@H]4[C@H]3CC[C@@]21C,inactive,inactive
CCn1cnc2c(Nc3cccc(Cl)c3)nc(N[C@@H]3CCCC[C@@H]3N)nc21,inactive,inactive
CC(C)CCC(=O)O[C@H]1CC[C@H]2[C@@H]3CCC4=CC(=O)CC[C@]4(C)[C@H]3CC[C@]12C,inactive,inactive
CCCC[N+]1(C)C2CC(OC(=O)[C@H](CO)c3ccccc3)CC1C1OC12 (stereo partly drawn),inactive,inactive
O=S1(=O)N(CCN2CC=C(c3c[nH]c4cc(F)ccc34)CC2)c2cccc3c2N1CCC3,inactive,inactive
C[C@@H](CO)NC(=O)[C@@H]1C=C2c3cccc4[nH]cc(c34)C[C@H]2N(C)C1,inactive,–
NC(N)=NOCC[C@H](N)C(=O)O,inactive,inactive
NC(Cc1cc(O)c(O)cc1O)C(=O)O (stereo not drawn),inactive,inactive
N=C(N)c1ccc(CS(=O)(=O)F)cc1,inactive,inactive
CC(C)CCON=O,inactive,inactive
Clc1cc(I)cc(Cl)c1NC1=NCCN1,inactive,inactive
CCC1(CC)C(=O)NC(=O)N(C)C1=O,inactive,inactive
C[C@H](Cc1ccc2c(c1)OC(C(=O)O)(C(=O)O)O2)NC[C@H](O)c1cccc(Cl)c1,inactive,inactive
Cc1cc([C@@H]2CCCN2C)on1,inactive,inactive
C[C@]12CC[C@H]3[C@@H](CCC4=C(O)C(=O)CC[C@@H]43)[C@@H]1CC[C@@H]2OC(=O)CCC1CCCC1,inactive,14.1 µM (active)
O=[N+]([O-])C(Br)(CO)CO,inactive,inactive
FC(F)OC(F)(F)C(F)Cl (stereo not drawn),inactive,inactive
